PubChem BioAssay AID720513 (Broad Institute, 2013)
About 480 (23%) of roughly 2,100 compounds were called active. Another 5% or so got no clear call; they are omitted.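 How the source made its calls: active means fitted curve reaches 40% activation at or below the top valid concentration, in every replicate test; inconclusive means replicate tests disagree on the call; inactive means the rest, including activity in the opposite direction.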 These entries were drawn from the full list. Results with a measured potency or affinity are listed apart.

assay: activators raising PGC1a acetylation in cells, dose response, cell-based, cherry-picked samples, set 6 (AID 720513); settings: U2OS PGC1a acetylation AlphaLISA, overnight, 0 = neutral, -100 = inhibitor control; series mostly up to 19.5 µM; activation (acetylation increase): at the top concentration;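 further: cells made to overexpress flag tagged PGC1a plus GCN5 acetyltransferase by viral infection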

Activation (acetylation increase), inactive:
Cc1ccc(S(=O)(=O)N[C@H]2C=C[C@H](CC(=O)NCCN3CCCCC3)O[C@H]2CO)cc1 13.8%
Cc1ccc2c(Cl)cc(Cl)c(OCc3c(C)noc3C)c2n1 24%
COc1ccc(-n2c(SCC#N)nnc2-c2cccnc2)cc1 -52.4%
COc1ccc(-c2cc(-c3ccccc3)c(C#N)c(S(C)=O)n2)cc1 (centres undefined) -103%
O=C(CC(C(=O)O)c1c[nH]c2ccccc12)c1ccccc1 (centres undefined) 26.7%
CN(NC(=O)c1ccccc1)C1=NS(=O)(=O)c2ccccc21 29.7%
COc1ccc(-c2cc(C(F)(F)F)nc(S(C)(=O)=O)n2)cc1 -80.1%
C=CCNS(=O)(=O)c1cccc2cc(C(=O)O)c(O)cc12 -11.3%
O=C(C=Cc1ccccc1)CC(c1ccccc1)N1CCOCC1 (centres undefined) -65.4%
CCCCOc1ccc(C(=O)C(CN2CCOCC2)c2ccccc2)cc1 (centres undefined) -71.9% [at 10 µM]
COC(=O)COc1c(/C=C\c2nc(O)c([N+](=O)[O-])c(=O)[nH]2)cccc1OC 7.96%
COc1cccc(C(=O)Nn2cnnc2)c1OC -11.2%
Cc1ccc(N)cc1S(=O)(=O)N(C)C 34.7%
COc1ccc(C(=O)NCCCSC)cc1OC1CCN(C(C)C)CC1 7.64%
C[C@@H]1CN([C@@H](C)CO)C(=O)c2cc(-c3cccc(C#N)c3)cnc2O[C@H]1CN(C)C(=O)c1ccccn1 -9.58%
Cc1cc(C)c(C#N)c(N2CCN(c3ccccc3)CC2)n1 -14.4%
Cc1cc(S(=O)(=O)Nc2ccc3ccccc3c2)c(C)s1 -23.3%
C=CS(=O)(=O)N(Cc1ccccc1Br)[C@H](CO)Cc1ccccc1 -31.4%
C=CCSc1nccc(-c2cc(Cl)sc2Cl)n1 34.1%
O=C1C(Cl)=C(N2CCOCC2)C(=O)N1CCc1ccccc1 11.4%
O=C(CCC1CCCN(C(=O)c2cc(C3CC3)[nH]n2)C1)N1CCN(c2ccccn2)CC1 (centres undefined) 18.2%
CN(C)c1ccnc2sc(C(N)=O)c(N)c12 -20.8%
Cc1noc(C)c1S(=O)(=O)N(C)C[C@H]1Oc2ccc(NS(=O)(=O)c3cccs3)cc2C(=O)N([C@H](C)CO)C[C@H]1C 9.57%
Nc1cc(N)nc(SCC(=O)Nc2ccccc2N2CCOCC2)n1 -30.2%
CCOC(=O)CS(=O)(=O)c1nc(-c2ccccc2)cc(C(F)(F)F)n1 -100%
CCOc1ccc(/C=C/C(=O)Oc2ccccc2)cc1 -2.16%
CSc1cccc(N2CC(C(=O)NCCN3C(=O)S/C(=C\c4cccnc4)C3=O)CC2=O)c1 (centres undefined) 7.23%
CN(C)C(=O)C[C@@H]1CC[C@@H]2[C@H](COC[C@@H](O)CN2C(=O)C2CCOCC2)O1 -7.2% [at 10 µM]
CC(C)C#Cc1ccc([C@@H]2[C@H]3CN(C(=O)NC4CCCC4)CC(=O)N3[C@H]2CO)cc1 20.8%
O=C(CN(Cc1ccc2c(c1)OCO2)C(=O)CNS(=O)(=O)c1ccccc1)NCc1ccco1 6.43%
Cc1ccccc1OCC(=O)OCC(=O)NCc1ccc2c(c1)OCO2 -2.91%
CC(=O)Nc1cccc(-c2ccnc3c2CC(C)(C(=O)Nc2ccc4c(c2)OCO4)O3)c1 (centres undefined) 13.7%
Cn1c(SC2=CS(=O)(=O)c3ccccc32)nc2ccccc21 -91.8%
CCOC(=O)CNC(=O)OC1CCN2Cc3ccccc3N=C12 (centres undefined) -16.2%
CN(C)CCNc1oc(COc2ccc(-c3ccccc3)cc2)nc1C#N -99.8%
C[C@H](CO)N1C[C@H](C)[C@@H](CN(C)C(=O)c2ccccn2)Oc2ncc(-c3cccc(C#N)c3)cc2C1=O 1.18%
Cc1nc(N(CCO)C2CCCCC2)c2nnn(Cc3ccccc3)c2n1 -1.58%
C[C@H](NC(=O)C[C@H]1CC[C@@H](NC(=O)C2CC2)[C@H](CO)O1)c1ccccc1 -6.11%
C[C@@H]1CCCCO[C@@H](CN(C)C(=O)c2ccncc2)[C@@H](C)CN([C@H](C)CO)C(=O)c2cc(NC(=O)CCCCCC(=O)Nc3ccccc3N)ccc2O1 -5.98%
O=C(CSc1nc2cc(Cl)ccc2s1)NCC1CCCO1 (centres undefined) 4.04%
COc1ccccc1CNC(=O)C[C@@H]1CC[C@@H]2[C@H](COC[C@H](O)CN2C(=O)Nc2ccc(Cl)cc2)O1 32.8%
CN1CCN(C(=O)C[C@@H]2CC[C@@H]3[C@H](COC[C@H](O)CN3CC3CCCCC3)O2)CC1 -4.22%
Cc1ccc(Nc2nc(-c3c(C)nc4ncccn34)cs2)cc1 -31.5%
Cc1cnc(NC(=O)c2nn(C)cc2[N+](=O)[O-])s1 12.9%
C[C@@H]1CN([C@H](C)CO)C(=O)c2cc(NC(=O)Nc3ccc(F)cc3)ccc2O[C@@H](C)CCCCO[C@@H]1CN(C)C(=O)NC1CCCCC1 2%
CCCc1nc2c(=O)n(C)c(=O)nc-2n(C)n1 -98%
COc1ccccc1N=C1NC(=O)/C(=C/c2ccc(N(C)C)cc2)S1 -4.74%
O=C1/C(=C/c2ccccc2[N+](=O)[O-])COc2ccccc21 -86.7%
O=C1C=CCCN1C(=O)/C=C/c1ccccc1Cl -85%
Cn1nc(C(C)(C)C)cc1NC(=O)C1(C)CCN1C(=O)C1(c2ccccc2)CCCC1 (centres undefined) 1.04%
COc1ccc(-c2onc(C)c2-c2ccc(C(=O)OC(C)C)o2)c(O)c1 14.5%
N#Cc1ccc(CCc2ccccc2)[nH]c1=O 2.14%
NS(=O)(=O)c1ccc(-c2ccc(/C=C3\C(=O)Nc4cc(Cl)ccc43)o2)cc1 -10.5%
O=C(Nc1nc2c(s1)CN(Cc1ccccc1)CC2)c1c(F)cccc1F -21.4%
COc1ccc(-c2[nH]ncc2CN(C)C(C)c2ccon2)cc1F (centres undefined) -24.4%
COc1ccc(OC)c(-n2c(-c3ccc(C)cc3)n[nH]c2=S)c1 18.7%
COc1cccc(-n2c(-c3cccc(S(=O)(=O)N(C)C)c3)n[nH]c2=S)c1 -8.6%
CCn1cc(C(=O)NCc2cccnc2)c2cc(OC)c(OC)cc2c1=O 12.7%
CCC(C)C(NC(=O)C1CCC(C)CC1)C(=O)NCc1cccnc1 (centres undefined) 28.8%
COc1cccc(S(=O)(=O)N[C@H]2CC[C@H](CC(=O)NCc3ccc(F)cc3)O[C@@H]2CO)c1 19.6%
Cc1ccc(S(=O)(=O)Nc2ccccc2C(=O)NCc2cccnc2)cc1 -21.2%
COc1cccc(Cn2c(NCc3cccnc3)nc3c2c(=O)n(C)c(=O)n3C)c1 -13.5%
COc1ccc2nc(NCc3cccnc3)sc2c1 -12.2%
C[C@H]1CN([C@@H](C)CO)C(=O)c2cc(C3=CCCC3)cnc2O[C@@H]1CN(C)C(=O)c1cccnc1 7.97%
